# According to the supplement of paper PMC9588786:
# ± gives the standard deviation of the averaged measurements.
# Test system: HT-1080
# Test: relative cell viability with RSL3 co-treatment (fraction of control); higher = stronger protection from RSL3-induced ferroptosis (higher viability)
# Settings: 10 µM
# 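Further: viability read as CCK-8 absorbance at 450 nm in cells co-exposed to the GPX4 inhibitor RSL3, relative to a 0.01% DMSO vehicle control.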
row,Compound,relative cell viability
1,COc1cc2ncc(-c3ccccc3)nc2cc1OC [Tyrphostin AG 1296],0.567 ± 0.11
2,O=C(NC(NC(=S)Nc1ccc(F)c([N+](=O)[O-])c1)C(Cl)(Cl)Cl)C(c1ccccc1)c1ccccc1 (centres undefined),0.62 ± 0.095
3,Cn1cnc2c(F)c(Nc3ccc(Br)cc3Cl)c(C(=O)NOCCO)cc21 [Selumetinib (AZD6244)],0.807 ± 0.015
4,CCCCOc1c(C(=O)c2c(F)cc(C)cc2F)c[nH]c2nncc1-2,0.903 ± 0.24
5,CC(C)CCN1c2nc(Nc3cc(F)c(O)c(F)c3)ncc2N(C)C(=O)C1C (centres undefined),0.717 ± 0.14
6,CCc1cnn2c(NCc3ccc[n+]([O-])c3)cc(N3CCCC[C@H]3CCO)nc12,0.61 ± 0.1
7,CC(=O)c1c(C)c2cnc(Nc3ccc(N4CCNCC4)cn3)nc2n(C2CCCC2)c1=O,0.623 ± 0.074
8,N#C/C(=C(/N)Sc1ccc(N)cc1)c1ccccc1C(F)(F)F,0.913 ± 0.038
9,O=C(NC1CCNCC1)c1n[nH]cc1NC(=O)c1c(Cl)cccc1Cl,0.56 ± 0.18
10,CC(C)[C@H](CO)Nc1nc(Nc2cccc(Cl)c2)c2ncn(C(C)C)c2n1 [Purvalanol A],0.65 ± 0.09
11,CCc1ccc(/C=C2/SC(=S)NC2=O)cc1,0.62 ± 0.087
12,Cc1nc(N)sc1-c1ccnc(Nc2ccc(N3CCOCC3)cc2)n1,0.6 ± 0.095
13,COc1ccc(S(=O)(=O)N(CCO)c2ccccc2CN(C)C/C=C/c2ccc(Cl)cc2)cc1 [KN-93 Phosphate],0.813 ± 0.011
14,CN(C)Cc1cccc(N=C(c2ccccc2)c2c(O)[nH]c3cc(C(=O)N(C)C)ccc23)c1,0.79 ± 0.044
15,"Nc1cc(C(F)(F)F)c(-c2cc(N3CCOCC3)nc(N3CCOCC3)n2)cn1 [Buparlisib (BKM120, NVP-BKM120)]",0.643 ± 0.031
16,Cn1cc(/C=C2\C(=O)Nc3cccnc32)c2ccccc21,0.927 ± 0.015
17,N[C@@H]1CCCN(c2c(/C=C3\SC(=O)NC3=O)cccc2-c2ccccc2)C1,0.697 ± 0.13
18,COc1cc(Nc2ncc(F)c(Nc3ccc4c(n3)NC(=O)C(C)(C)O4)n2)cc(OC)c1OC [R406 (free base)],0.79 ± 0.02
19,COc1cc(Nc2ncc3c(n2)-c2ccc(Cl)cc2C(c2c(F)cccc2OC)=NC3)ccc1C(=O)O [Alisertib (MLN8237)],0.39 ± 0.18
20,CC(C)(C)NS(=O)(=O)c1cncc(-c2cc(F)c3nc(N)nn3c2)c1,0.803 ± 0.15

row,Compound,relative cell viability
1,Nc1cccc(-c2cc3c(Oc4cccc(O)c4)ncnc3[nH]2)c1,0.483 ± 0.046
2,COc1cc2nccc(Oc3ccc(NC(=O)NC4CC4)c(Cl)c3)c2cc1C(N)=O [Lenvatinib (E7080)],0.56 ± 0.12
3,CS(=O)(=O)N1CCN(Cc2cc3nc(-c4cccc5[nH]ncc45)nc(N4CCOCC4)c3s2)CC1 [Pictilisib (GDC-0941)],0.547 ± 0.11
4,CC(C)(C)c1cc(NC(=O)Nc2ccc(-c3cn4c(n3)sc3cc(OCCN5CCOCC5)ccc34)cc2)no1 [Quizartinib (AC220)],0.473 ± 0.04
5,Cc1c(NC(=O)OC[C@@H]2COCCN2)cn2ncnc(Nc3ccc4c(cnn4Cc4cccc(F)c4)c3)c12,0.793 ± 0.023
6,Cc1c(F)cc(C(=O)NC2CC2)cc1-c1ccc(C(=O)NCC(C)(C)C)cn1,0.563 ± 0.12
7,CC(C)(C)Cn1c(N)nc2ccc(-c3[nH]c(C(C)(C)C)nc3-c3ccc(F)cc3)nc21,0.71 ± 0.017
8,CC[C@@](C)(Nc1ccnc(-c2c[nH]c3ncccc23)n1)C(=O)NCC(F)(F)F [Decernotinib (VX-509)],0.823 ± 0.042
9,Cc1cnc(Nc2ccc(OCCN3CCCC3)cc2)nc1Nc1cccc(S(=O)(=O)NC(C)(C)C)c1,0.433 ± 0.093
10,O=C(O)c1ccc(N2C(=O)/C(=C\c3ccc(-c4ccc([N+](=O)[O-])cc4)o3)C=C2c2ccccc2)cc1,1.24 ± 0.092
11,CCCCCCCCCCCCCCCCCCOP(=O)([O-])OC1CC[N+](C)(C)CC1 [Perifosine (KRX-0401)],0.463 ± 0.18
12,CCCCCCCCCCCCCCCCOP(=O)([O-])OCC[N+](C)(C)C [Miltefosine],0.6 ± 0.13
13,O=C(/C=C/c1ccc(O)c(O)c1)c1ccc(O)cc1O [Butein],0.74 ± 0.075
14,C[S+]([O-])c1ccc(-c2nc(-c3ccc(F)cc3)c(-c3ccncc3)[nH]2)cc1 (centres undefined),0.603 ± 0.032
15,O=C1c2ccc(Nc3ccc(F)cc3F)cc2CCc2ccc(OC[C@H](O)CO)cc21 [Skepinone-L],0.513 ± 0.12
16,COC(=O)c1ccc2c(c1)NC(=O)/C2=C(\Nc1ccc(N(C)C(=O)CN2CCN(C)CC2)cc1)c1ccccc1 [Nintedanib (BIBF 1120)],0.9 ± 0.12
17,Cc1[nH]c(/C=C2\C(=O)Nc3ccc(S(=O)(=O)N(C)c4cccc(Cl)c4)cc32)c(C)c1C(=O)N1CCN(C)CC1,0.547 ± 0.075
18,Nc1nccc(Oc2ccc(NC(=O)c3c[nH]cc(-c4ccc(F)cc4)c3=O)cc2F)c1Cl,0.57 ± 0.036
19,Cc1cc(Nc2cc(N3CCN(C)CC3)nc(/C=C/c3ccccc3)n2)n[nH]1,0.203 ± 0.1
